{"source": "the supplement of paper PMC11732987", "about": "“Enantioselective OTUD7B fragment discovery through chemoproteomics screening and high-throughput optimisation” (Communications Chemistry, 2025)", "assay_in_all_cases": "log2 ratio of Biotin-Ahx-Ub-VS probe labelling (fragment/DMSO); higher = less target engagement (more negative = stronger competition), active = hit call of the paper (q ≤ 0.05, log2 ratio ≤ -1)", "details_in_all_cases": "compound concentration: 200 uM; treatment time: 3 h", "key": {"USP9X": {"target": "USP9X (UniProt Q93008)", "sequence (Q93008 whole entry, the tested form may be a part)": "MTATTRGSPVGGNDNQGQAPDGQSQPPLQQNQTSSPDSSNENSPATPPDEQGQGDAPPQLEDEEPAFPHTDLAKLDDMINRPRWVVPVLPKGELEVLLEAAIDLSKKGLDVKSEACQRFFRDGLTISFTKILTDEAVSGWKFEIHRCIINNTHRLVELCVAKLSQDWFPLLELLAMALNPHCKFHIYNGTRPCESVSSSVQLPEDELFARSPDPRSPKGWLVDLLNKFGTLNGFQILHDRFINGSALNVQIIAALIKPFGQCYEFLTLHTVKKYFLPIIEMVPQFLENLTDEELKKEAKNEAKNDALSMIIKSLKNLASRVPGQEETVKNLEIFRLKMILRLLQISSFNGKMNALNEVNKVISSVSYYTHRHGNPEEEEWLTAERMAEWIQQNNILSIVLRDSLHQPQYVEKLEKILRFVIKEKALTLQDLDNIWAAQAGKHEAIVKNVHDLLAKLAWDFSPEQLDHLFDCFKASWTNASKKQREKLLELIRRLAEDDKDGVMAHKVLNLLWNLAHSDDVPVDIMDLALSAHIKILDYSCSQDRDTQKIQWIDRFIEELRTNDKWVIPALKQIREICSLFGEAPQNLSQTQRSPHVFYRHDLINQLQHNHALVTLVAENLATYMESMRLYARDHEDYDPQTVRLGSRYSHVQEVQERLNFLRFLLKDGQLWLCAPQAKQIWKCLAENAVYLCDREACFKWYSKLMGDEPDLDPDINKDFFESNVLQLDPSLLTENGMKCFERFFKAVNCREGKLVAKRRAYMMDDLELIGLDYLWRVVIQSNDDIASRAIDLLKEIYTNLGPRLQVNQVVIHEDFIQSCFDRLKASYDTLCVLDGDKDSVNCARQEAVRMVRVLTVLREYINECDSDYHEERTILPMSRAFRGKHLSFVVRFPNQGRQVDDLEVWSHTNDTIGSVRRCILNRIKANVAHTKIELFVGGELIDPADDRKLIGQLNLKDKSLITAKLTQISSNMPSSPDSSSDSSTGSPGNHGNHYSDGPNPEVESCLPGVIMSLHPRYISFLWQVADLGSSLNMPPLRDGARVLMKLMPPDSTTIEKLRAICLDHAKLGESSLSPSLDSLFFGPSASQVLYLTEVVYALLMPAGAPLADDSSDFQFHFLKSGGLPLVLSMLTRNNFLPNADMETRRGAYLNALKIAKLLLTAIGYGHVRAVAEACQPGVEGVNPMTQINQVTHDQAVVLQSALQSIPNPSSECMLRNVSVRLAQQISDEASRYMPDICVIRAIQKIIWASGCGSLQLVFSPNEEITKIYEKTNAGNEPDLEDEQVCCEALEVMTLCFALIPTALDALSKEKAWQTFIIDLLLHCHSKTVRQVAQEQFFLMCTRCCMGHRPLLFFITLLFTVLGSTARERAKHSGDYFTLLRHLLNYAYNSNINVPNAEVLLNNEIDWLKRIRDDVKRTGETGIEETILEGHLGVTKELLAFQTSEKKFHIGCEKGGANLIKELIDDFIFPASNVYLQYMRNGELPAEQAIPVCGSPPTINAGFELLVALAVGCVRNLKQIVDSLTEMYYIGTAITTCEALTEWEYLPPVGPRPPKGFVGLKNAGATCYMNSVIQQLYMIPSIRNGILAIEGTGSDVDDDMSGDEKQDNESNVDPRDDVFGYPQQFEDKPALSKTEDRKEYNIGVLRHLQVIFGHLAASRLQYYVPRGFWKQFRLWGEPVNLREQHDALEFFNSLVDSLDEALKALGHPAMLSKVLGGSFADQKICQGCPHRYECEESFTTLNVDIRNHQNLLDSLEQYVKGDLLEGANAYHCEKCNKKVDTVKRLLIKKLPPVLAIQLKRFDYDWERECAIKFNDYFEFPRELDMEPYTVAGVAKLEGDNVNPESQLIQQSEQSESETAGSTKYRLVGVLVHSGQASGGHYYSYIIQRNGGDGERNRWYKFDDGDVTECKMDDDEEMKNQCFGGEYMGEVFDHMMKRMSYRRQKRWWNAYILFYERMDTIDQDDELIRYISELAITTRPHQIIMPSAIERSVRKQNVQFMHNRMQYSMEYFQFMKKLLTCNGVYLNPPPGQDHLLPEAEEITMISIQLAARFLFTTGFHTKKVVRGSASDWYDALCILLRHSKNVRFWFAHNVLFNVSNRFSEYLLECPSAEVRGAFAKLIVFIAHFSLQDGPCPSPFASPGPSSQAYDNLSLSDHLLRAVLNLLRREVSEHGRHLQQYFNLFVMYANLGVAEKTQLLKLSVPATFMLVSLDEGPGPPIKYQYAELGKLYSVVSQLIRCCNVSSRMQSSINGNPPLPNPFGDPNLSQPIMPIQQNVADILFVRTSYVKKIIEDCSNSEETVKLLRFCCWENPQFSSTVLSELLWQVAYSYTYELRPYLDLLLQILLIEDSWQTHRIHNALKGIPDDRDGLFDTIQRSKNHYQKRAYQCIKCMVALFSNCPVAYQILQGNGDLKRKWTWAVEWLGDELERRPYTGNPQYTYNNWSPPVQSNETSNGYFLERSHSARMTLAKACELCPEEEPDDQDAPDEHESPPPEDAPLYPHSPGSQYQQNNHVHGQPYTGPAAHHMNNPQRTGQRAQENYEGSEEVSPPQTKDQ", "method_in_brief": "(§1)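 In triplicate, 495 µg of HEK293T lysate per sample was incubated with fragment at 200 µM or vehicle for 3 h. Biotin-Ahx-Ub-VS was then added to 0.5 µM final for 1 h, and labelled DUBs were captured with NeutrAvidin, digested with LysC and trypsin, and measured by diaPASEF LC-MS/MS. Data are average log2 fragment/vehicle ratios by unpaired t-test from global-median-normalised Spectronaut label-free quantities, restricted to proteins with ≥2 unique peptides.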"}, "UniProt O00487": {"target": "UniProt O00487", "sequence (O00487 whole entry)": "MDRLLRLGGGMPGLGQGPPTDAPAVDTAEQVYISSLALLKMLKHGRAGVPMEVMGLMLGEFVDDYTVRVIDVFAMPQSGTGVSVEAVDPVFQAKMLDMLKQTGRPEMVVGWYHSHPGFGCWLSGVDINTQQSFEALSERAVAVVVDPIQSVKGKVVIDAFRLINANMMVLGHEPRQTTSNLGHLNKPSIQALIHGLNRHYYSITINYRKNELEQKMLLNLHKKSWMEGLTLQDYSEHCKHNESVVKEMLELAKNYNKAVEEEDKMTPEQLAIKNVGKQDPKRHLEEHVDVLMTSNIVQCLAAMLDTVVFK", "method_in_brief": "as §1"}, "UniProt O00507": {"target": "UniProt O00507", "method_in_brief": "as §1"}, "UniProt P51784": {"target": "UniProt P51784", "sequence (P51784 whole entry)": "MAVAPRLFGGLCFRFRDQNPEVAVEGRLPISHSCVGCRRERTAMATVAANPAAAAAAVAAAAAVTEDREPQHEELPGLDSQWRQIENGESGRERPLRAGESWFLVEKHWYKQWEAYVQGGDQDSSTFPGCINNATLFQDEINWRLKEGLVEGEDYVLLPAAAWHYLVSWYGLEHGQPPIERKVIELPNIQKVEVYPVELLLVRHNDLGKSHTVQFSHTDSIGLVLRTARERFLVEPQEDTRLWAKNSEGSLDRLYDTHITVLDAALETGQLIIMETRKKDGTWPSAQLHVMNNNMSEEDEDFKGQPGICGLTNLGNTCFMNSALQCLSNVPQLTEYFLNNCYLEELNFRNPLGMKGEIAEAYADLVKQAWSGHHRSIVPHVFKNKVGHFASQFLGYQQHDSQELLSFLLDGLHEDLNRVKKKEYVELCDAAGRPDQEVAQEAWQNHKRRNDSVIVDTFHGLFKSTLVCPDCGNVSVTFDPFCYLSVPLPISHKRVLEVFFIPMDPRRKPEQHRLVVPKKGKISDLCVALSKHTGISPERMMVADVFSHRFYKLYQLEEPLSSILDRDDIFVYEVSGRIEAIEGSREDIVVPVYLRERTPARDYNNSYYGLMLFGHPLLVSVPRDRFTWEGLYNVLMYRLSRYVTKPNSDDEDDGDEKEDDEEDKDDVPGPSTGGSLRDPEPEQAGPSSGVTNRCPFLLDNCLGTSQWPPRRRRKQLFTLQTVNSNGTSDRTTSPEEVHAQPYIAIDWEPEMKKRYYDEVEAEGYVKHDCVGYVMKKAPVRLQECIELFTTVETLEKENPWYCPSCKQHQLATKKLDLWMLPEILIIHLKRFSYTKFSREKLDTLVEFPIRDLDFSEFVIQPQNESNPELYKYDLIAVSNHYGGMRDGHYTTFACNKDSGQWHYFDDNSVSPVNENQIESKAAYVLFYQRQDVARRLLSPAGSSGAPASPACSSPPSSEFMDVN", "method_in_brief": "as §1"}, "UniProt Q5T2D3": {"target": "T1, UniProt Q5T2D3", "T1 sequence (whole entry)": "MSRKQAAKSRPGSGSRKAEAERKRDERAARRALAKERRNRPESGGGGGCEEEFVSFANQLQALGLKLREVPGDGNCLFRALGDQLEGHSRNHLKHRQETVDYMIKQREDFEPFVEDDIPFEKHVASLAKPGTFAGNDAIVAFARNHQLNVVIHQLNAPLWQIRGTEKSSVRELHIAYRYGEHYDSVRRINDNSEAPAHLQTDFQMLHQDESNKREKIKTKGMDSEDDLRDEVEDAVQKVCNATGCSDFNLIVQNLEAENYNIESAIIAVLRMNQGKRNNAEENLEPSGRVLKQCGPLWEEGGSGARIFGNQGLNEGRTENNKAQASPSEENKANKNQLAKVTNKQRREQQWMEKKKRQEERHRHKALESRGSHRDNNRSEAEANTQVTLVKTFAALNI", "method_in_brief": "as §1"}, "UniProt Q8TE49": {"target": "T2, UniProt Q8TE49", "T2 sequence (whole entry)": "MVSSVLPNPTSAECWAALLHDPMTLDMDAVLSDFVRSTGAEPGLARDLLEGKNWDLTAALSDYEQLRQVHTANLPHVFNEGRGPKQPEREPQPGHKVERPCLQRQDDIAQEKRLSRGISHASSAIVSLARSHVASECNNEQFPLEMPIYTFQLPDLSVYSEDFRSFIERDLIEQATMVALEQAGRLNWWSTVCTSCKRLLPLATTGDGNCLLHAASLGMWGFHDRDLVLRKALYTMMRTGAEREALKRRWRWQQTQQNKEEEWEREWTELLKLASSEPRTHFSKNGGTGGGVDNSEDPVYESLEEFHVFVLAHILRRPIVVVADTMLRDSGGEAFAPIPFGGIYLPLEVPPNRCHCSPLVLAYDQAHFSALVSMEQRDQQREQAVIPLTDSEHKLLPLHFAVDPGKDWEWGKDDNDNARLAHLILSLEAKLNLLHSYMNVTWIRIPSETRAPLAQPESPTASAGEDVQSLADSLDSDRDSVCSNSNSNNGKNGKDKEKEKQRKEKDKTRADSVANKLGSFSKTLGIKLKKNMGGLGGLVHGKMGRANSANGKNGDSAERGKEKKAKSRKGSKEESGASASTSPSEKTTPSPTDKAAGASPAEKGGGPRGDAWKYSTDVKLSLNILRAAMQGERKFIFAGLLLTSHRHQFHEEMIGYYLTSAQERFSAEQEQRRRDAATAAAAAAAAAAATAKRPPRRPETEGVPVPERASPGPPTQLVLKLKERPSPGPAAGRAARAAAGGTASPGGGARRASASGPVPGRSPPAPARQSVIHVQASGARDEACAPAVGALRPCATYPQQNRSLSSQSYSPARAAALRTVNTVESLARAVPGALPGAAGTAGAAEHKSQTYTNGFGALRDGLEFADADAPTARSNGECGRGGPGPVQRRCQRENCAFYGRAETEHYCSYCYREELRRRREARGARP", "method_in_brief": "as §1"}, "UniProt Q9P2H5": {"target": "T3, UniProt Q9P2H5", "T3 sequence (whole entry)": "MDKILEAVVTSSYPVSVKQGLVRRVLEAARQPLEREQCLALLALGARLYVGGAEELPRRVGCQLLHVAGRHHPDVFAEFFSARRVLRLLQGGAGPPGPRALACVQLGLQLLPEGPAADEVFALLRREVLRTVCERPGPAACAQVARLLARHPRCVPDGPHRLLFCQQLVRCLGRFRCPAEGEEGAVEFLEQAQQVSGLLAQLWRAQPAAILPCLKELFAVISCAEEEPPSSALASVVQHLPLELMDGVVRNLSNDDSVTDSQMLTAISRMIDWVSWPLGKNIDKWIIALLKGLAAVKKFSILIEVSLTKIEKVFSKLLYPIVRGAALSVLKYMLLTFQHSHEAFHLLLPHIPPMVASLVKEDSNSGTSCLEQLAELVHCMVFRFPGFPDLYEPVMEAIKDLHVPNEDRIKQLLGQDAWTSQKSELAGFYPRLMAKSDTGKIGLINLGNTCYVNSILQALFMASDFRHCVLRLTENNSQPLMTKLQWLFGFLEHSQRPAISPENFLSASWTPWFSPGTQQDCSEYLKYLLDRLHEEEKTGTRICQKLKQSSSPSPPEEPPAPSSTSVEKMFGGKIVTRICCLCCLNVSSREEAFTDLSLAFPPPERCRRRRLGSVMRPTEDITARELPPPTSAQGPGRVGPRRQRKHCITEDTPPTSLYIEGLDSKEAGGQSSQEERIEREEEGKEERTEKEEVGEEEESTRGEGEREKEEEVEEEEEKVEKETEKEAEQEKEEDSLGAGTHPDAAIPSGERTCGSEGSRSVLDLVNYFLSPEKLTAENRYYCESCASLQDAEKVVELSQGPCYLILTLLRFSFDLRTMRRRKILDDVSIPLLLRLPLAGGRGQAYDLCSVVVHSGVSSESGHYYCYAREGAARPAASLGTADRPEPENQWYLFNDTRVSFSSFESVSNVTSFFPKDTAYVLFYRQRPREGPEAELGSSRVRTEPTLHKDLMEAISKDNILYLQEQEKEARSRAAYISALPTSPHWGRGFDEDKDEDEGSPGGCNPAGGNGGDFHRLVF", "method_in_brief": "as §1"}, "UniProt Q9UGI0": {"target": "T4, UniProt Q9UGI0", "T4 sequence (whole entry)": "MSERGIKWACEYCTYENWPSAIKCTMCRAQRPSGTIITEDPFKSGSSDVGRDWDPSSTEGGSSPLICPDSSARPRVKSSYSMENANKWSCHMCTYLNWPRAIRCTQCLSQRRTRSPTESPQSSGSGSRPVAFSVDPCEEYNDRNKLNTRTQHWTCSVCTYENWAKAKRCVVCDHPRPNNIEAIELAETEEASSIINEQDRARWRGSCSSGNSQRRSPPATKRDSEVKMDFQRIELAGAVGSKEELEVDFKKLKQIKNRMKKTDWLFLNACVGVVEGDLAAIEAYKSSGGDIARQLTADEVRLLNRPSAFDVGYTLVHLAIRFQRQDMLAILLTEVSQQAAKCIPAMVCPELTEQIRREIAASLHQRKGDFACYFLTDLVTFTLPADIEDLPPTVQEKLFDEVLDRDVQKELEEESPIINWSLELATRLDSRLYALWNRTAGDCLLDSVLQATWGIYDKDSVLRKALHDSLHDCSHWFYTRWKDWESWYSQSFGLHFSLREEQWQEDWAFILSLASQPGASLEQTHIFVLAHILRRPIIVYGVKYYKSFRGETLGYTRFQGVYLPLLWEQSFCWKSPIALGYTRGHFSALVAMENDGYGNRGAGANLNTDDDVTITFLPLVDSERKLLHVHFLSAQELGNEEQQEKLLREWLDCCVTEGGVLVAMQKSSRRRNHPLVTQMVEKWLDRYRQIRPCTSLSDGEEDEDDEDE", "method_in_brief": "as §1"}, "YOD1": {"target": "T5, YOD1 (UniProt Q5VVQ6)", "T5 sequence (whole entry)": "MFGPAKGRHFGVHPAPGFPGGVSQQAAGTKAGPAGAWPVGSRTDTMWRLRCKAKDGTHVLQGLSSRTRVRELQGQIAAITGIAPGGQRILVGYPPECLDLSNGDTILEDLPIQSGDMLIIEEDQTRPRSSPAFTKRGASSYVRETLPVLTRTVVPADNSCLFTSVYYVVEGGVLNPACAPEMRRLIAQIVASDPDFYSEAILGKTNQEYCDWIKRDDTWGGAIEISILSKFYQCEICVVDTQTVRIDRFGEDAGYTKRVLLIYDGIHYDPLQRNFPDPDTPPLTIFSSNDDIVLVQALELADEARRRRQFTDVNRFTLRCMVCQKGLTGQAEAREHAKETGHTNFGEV", "method_in_brief": "as §1"}}, "note": "A number with no mark means an inactive call.", "data": [{"smiles": "Cl.Cn1ncc2c1CCCC2NC(=O)CCl", "note": "(centres undefined)", "values": [{"measurement": "log2 ratio of Biotin-Ahx-Ub-VS probe labelling", "setting": "USP9X", "value": -0.000676}, {"measurement": "log2 ratio of Biotin-Ahx-Ub-VS probe labelling", "setting": "UniProt O00487", "value": -0.128}, {"measurement": "log2 ratio of Biotin-Ahx-Ub-VS probe labelling", "setting": "UniProt O00507", "value": -0.0339}, {"measurement": "log2 ratio of Biotin-Ahx-Ub-VS probe labelling", "setting": "UniProt P51784", "value": -0.154}, {"measurement": "log2 ratio of Biotin-Ahx-Ub-VS probe labelling", "setting": "UniProt Q5T2D3", "value": -0.121}, {"measurement": "log2 ratio of Biotin-Ahx-Ub-VS probe labelling", "setting": "UniProt Q8TE49", "value": "-3.69 (active)"}, {"measurement": "log2 ratio of Biotin-Ahx-Ub-VS probe labelling", "setting": "UniProt Q9P2H5", "value": -0.276}, {"measurement": "log2 ratio of Biotin-Ahx-Ub-VS probe labelling", "setting": "UniProt Q9UGI0", "value": 0.0166}, {"measurement": "log2 ratio of Biotin-Ahx-Ub-VS probe labelling", "setting": "YOD1", "value": -0.109}]}]}
